# From PubChem BioAssay AID1022 (Emory University Molecular Libraries Screening Center, 2008)
# The campaign covered roughly 220,000 compounds. About 3,300 (1.5%) were called active.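 How the source made its calls: active means compounds that cut the protein-peptide binding signal by more than 50% relative to plate controls in a single-dose test; inactive means the rest.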 This excerpt belongs to a sample that is enriched for actives.
# Molecular target: Induced myeloid leukemia cell differentiation protein Mcl-1 (Homo sapiens) (UniProt Q07820)
# Test: disruptors of Mcl-1 and Noxa BH3 peptide – biochemical, TR-FRET, 1536-well, primary screen (AID 1022);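 further: His-tagged Mcl-1 with rhodamine Noxa BH3 peptide and terbium anti-His antibody; 0% = Mcl-1 plus Noxa peptide wells and 100% = peptide-only wells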
# Conditions: TR-FRET Mcl-1/Noxa peptide binding, 2 h; at 21.7 µM; active compounds read high
# Induced myeloid leukemia cell differentiation protein Mcl-1 (Homo sapiens), sequence (Q07820 whole entry, looked up): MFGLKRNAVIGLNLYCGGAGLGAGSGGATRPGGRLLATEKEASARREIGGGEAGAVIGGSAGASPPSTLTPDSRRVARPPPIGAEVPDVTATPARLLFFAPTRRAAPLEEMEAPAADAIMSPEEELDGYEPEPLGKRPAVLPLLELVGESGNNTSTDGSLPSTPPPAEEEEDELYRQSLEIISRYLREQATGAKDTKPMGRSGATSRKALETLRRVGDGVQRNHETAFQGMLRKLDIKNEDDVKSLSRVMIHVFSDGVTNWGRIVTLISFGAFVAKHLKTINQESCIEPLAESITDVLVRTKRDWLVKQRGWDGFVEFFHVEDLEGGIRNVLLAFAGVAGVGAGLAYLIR
row,SMILES,inhibition
1,Nc1ccc(N=Nc2ccccc2Cl)c(N)n1,10.8% (inactive)
2,Cc1ccc(/C=C(\C#N)C(=O)Nc2cccc3ncccc23)o1,65.7% (active)
3,O=C(CN1CCN(c2ccc(O)cc2)CC1)Nc1cc(S(=O)(=O)N2CCOCC2)ccc1Cl,49.8% (inactive)
4,COc1ccccc1OCC(=O)O/N=C(\N)c1ccccn1,17.8% (inactive)
5,CC(O)c1nc2c(c(=O)n(C)c(=O)n2C)n1C (stereo not drawn),-1.58% (inactive)
6,c1ccc(C2=Nc3cccc4cccc(c34)N2)cc1,37% (inactive)
7,COc1cccc(C(=O)n2ccc(-c3cccs3)n2)c1,1.68% (inactive)
8,N#CCC(=O)N/N=C/c1cn(Cc2ccc3ccccc3c2)c2ccccc12,27.9% (inactive)
9,CCOC(=O)/C=C/CN(C(=O)OC(C)(C)C)S(=O)(=O)N1CC=CC1,-18% (inactive)
10,Cc1cccc2c1-c1sc(C(=O)NCCCN3CCc4ccccc4C3)cc1CO2,11% (inactive)
11,OCC1(Cc2ccccc2C(F)(F)F)CCN(Cc2ccncc2)CC1,13.3% (inactive)
12,O=c1cc(CO)oc(C(Nc2cccc(C(F)(F)F)c2)c2ccccn2)c1O (stereo not drawn),70% (active)
13,COc1ccc(N2C(=O)CC(Sc3n[nH]c(-c4ccc(C)cc4)n3)C2=O)cc1 (stereo not drawn),36% (inactive)
14,c1ccc2sc(NN=C3CCCC3)nc2c1,5.28% (inactive)
15,Fc1ccc(NC(=S)N2CCc3[nH]c4ccccc4c3C2)cc1,14.9% (inactive)
16,CCOC(=O)C1C(c2ccc(OC)c(OC)c2)c2c([nH][nH]c2=O)CC1(C)O (stereo not drawn),-16.2% (inactive)
17,COc1ccc(OC)c(C(c2nnnn2C(C)(C)C)N2CCc3ccccc3C2)c1 (stereo not drawn),23.3% (inactive)
18,Cc1ccc(NC(=O)c2cc(-c3ccc(C)o3)nc3ccccc23)nc1,52.1% (active)
19,CN(C(=O)Nc1ccc(Cl)cc1)n1cnc2ccccc2c1=O,-0.02% (inactive)
20,S=c1[nH]nc(-c2ccco2)n1/N=C/c1ccccc1,32.5% (inactive)
21,Cc1ccc(Cn2c(SCC(=O)N/N=C/c3ccccc3OCC(=O)O)nc3ccccc32)cc1,27.3% (inactive)
22,CCCSc1nc2c(c(=O)n(C)c(=O)n2C)n1Cc1ccc(C)cc1,-4.96% (inactive)
23,CC(NC(=S)NNS(=O)(=O)c1ccc(C(C)(C)C)cc1)c1ccccc1 (stereo not drawn),-17.7% (inactive)
24,O=C(Nc1ccc(Cl)cc1)N1CCc2[nH]c3ccccc3c2C1,104% (active)
25,O=C(C1=C(O)C(=O)N(c2ncccn2)C1c1cccs1)c1ccco1 (stereo not drawn),55% (active)

row,SMILES,inhibition
1,COC(=O)c1cc(=O)n(-c2c(Cl)cc(C(F)(F)F)cc2Cl)[nH]1,3.78% (inactive)
2,COc1ccc(OC)c(Nc2nc3ccccc3n3cnnc23)c1,16.9% (inactive)
3,COCCn1nnnc1C(c1cc2ccc(OC)cc2[nH]c1=O)N1CCc2ccccc2C1 (stereo not drawn),58.9% (active)
4,COc1ccc(NC(=O)Nc2ccc3nsnc3c2)cc1,20.7% (inactive)
5,CCCCCCCC(=O)OC(CN1CCCCCC1)CN1CCCC1=O (stereo not drawn),-0.02% (inactive)
6,CCC(C)N1C(=S)SC(C)(C)C1N(O)C(=O)NC1CCCCC1 (stereo not drawn),-0.12% (inactive)
7,O=C(O)c1ccc2c(c1)C(=O)N(NC(=O)c1ccc(O)cc1)C2=O,12.9% (inactive)
8,Clc1ccc(C2=CSC3=Nc4cccc5cccc(c45)N23)cc1,61.8% (active)
9,Cn1c2c(c(=O)n(C)c1=O)C(c1cccc(F)c1)C(C#N)=C(N)O2 (stereo not drawn),-5.47% (inactive)
10,CCn1c(SCC(=O)Nc2sc(C)c(C)c2C#N)nnc1C1CC1,29.1% (inactive)
11,O=C(CCc1ccccc1)Nc1cccc(-c2nnc(-c3ccco3)o2)c1,14.2% (inactive)
12,O=C(COc1ccccc1[N+](=O)[O-])N/N=C/c1ccc[nH]1,-5.33% (inactive)
13,COc1ccc(C(=O)CSc2nnc(COc3ccccc3)n2Cc2ccco2)cc1,17.5% (inactive)
14,Cc1cccc(NC(=O)CSc2nnc(CCNC(=O)OC(C)(C)C)o2)c1C,-10.6% (inactive)
15,O=C(Nc1ccc(Cl)cc1)Nc1ccc(Oc2cccnc2)nc1,26.5% (inactive)
16,CSc1n[nH]c(=S)n1N,-7.77% (inactive)
17,O=C(CN1C(=O)/C(=C\c2ccccc2F)SC1=S)Nc1nc2ccccc2s1,11.5% (inactive)
18,C/C(=C\c1ccco1)C1Nc2cccc3cccc(c23)N1,74.9% (active)
19,Cc1cc(-c2n[nH]c(=S)n2/N=C/C(Br)=C/c2ccccc2)n[nH]1,59.6% (active)
20,C=C(C)C(=O)Nc1cccc(C2=NOC3(C2)C[C@H](C(N)=O)N(C(=O)C(c2ccccc2)c2ccccc2)C3)c1 (stereo partly drawn),79.5% (active)
21,CCc1cc(C(=O)c2ccc(OC)cc2)c(NC(=O)CN2CCN(C)CC2)s1,0.41% (inactive)
22,CCOC(=O)CN(C(=O)COc1nc(-c2ccccc2)cc(C)c1C#N)c1ccc(F)cc1,7.27% (inactive)
23,COc1cc(C(F)(F)F)nc2c(Br)c(C(C)(C)C)nn12,7.39% (inactive)
24,CCOC(=O)N1CCN(C(=O)c2ccc(S(=O)(=O)c3ccc(C)cc3)c(NC(C)=O)c2)CC1,2.03% (inactive)
25,O=[N+]([O-])c1cccc(-c2nnc3c4ccccc4c4ccccc4n23)c1,20.8% (inactive)

row,SMILES,inhibition
1,O=C(Cc1ccccc1)N1N=C(c2ccncc2)CC1(O)C(F)(F)F (stereo not drawn),-12.4% (inactive)
2,Cn1cccc1/C=C1\SC(=O)N(CC(=O)Nc2ccc(F)cc2)C1=O,12.7% (inactive)
3,Fc1ccccc1N=C1Nc2cccc3cccc1c23,16.1% (inactive)
4,CCN1CCN(C(c2cccnc2)c2cc(Cl)c3cccnc3c2O)CC1 (stereo not drawn),34% (inactive)
5,O=C(Nc1ccc(Cl)cc1)Nc1nnc(/C=C/c2ccccc2)s1,91.2% (active)
6,O=C(Nc1cccnc1)c1ccc(Cl)c([N+](=O)[O-])c1,14.2% (inactive)
7,CC1=CC(C)(C)NC(=S)N1NC(=O)c1ccccc1Cl,5.81% (inactive)
8,CC(C)(C)NC(=O)Cn1cnc2cc([N+](=O)[O-])ccc2c1=O,27.1% (inactive)
9,Cc1cc(C(=O)Nc2ccccc2N2CCOCC2)c2ccccc2n1,-3.21% (inactive)
10,CCn1nc(C)c(/C=N/NC(=O)Cc2ccc(Cl)cc2)c1C,91.8% (active)
11,CCN(CC)c1ccc(/C=N/NC(=O)c2cnccn2)c(O)c1,15.6% (inactive)
12,COc1ccc(OCCC(=O)c2ccc(OC)cc2)cc1,16.6% (inactive)
13,COc1cc(/C=C(\C#N)C(=O)Nc2ccc3ccccc3c2)c([N+](=O)[O-])cc1OC,50.2% (inactive)
14,Nc1c(N(CCO)C(=O)C2CCCCC2)c(=O)[nH]c(=O)n1Cc1ccccc1,24.7% (inactive)
15,COCCOC(=O)c1sc(=S)n(CCOC)c1N,51.1% (active)
16,Cc1ccc(-c2n[nH]c(=S)n2/N=C/c2cc3c(cc2[N+](=O)[O-])OCO3)cc1,63.6% (active)
17,CN(C)c1ccc(/C=C/C(=O)c2ccc(O)cc2)cc1[N+](=O)[O-],20.5% (inactive)
18,CC(CO)(CO)NC(=O)c1ccc(=O)[nH]n1,4.69% (inactive)
19,COc1ccc(C(=O)OCC(=O)c2ccc(C)c(S(=O)(=O)N3CCOCC3)c2)cc1OC,-9.99% (inactive)
20,COc1cc(OC)c(-n2c(C)cc(C=O)c2C)cc1Cl,13.7% (inactive)
21,O=C(C1=C(O)C(=O)N(CCOCCO)C1c1ccccn1)c1cccs1 (stereo not drawn),11.8% (inactive)
22,O=C(CSc1ncn[nH]1)Nc1nc(-c2cccc([N+](=O)[O-])c2)cs1,0.73% (inactive)
23,CC(C)(C)c1ccc(NC(=O)COC(=O)CCc2nc3ccccc3c(=O)[nH]2)cc1,0.96% (inactive)
24,O=C(N/N=C/c1ccco1)c1csc2c1CCCC2,5.75% (inactive)
25,CCCCN(CC)CCCNC(=O)c1ccc(CSc2nc3ccncc3[nH]2)cc1,63% (active)

row,SMILES,inhibition
1,Nc1nnnn1CC(=O)N/N=C/c1ccc(-c2cccc(Cl)c2)o1,39.1% (inactive)
2,N#Cc1c(N2CCCCC2)nc(N)c2c(N)nc(SCC(=O)O)cc12,57.7% (active)
3,COC(=O)c1sc2[nH]c(=S)n(N)c(=O)c2c1C,52.1% (active)
4,O=C(c1ccc(F)cc1)C1CCN(Cc2cn[nH]c2-c2ccccc2)CC1,-14.2% (inactive)
5,O=C1CCCC(O)=C1N=Nc1ccc(S(=O)(=O)N2CCOCC2)cc1,23.9% (inactive)
6,CC(=O)Nc1ccc(CC#N)cc1,-4.22% (inactive)
7,O=C(NC1CCCCC1)N1CCc2[nH]c3ccccc3c2C1,-13% (inactive)
8,O=C(Nc1ccccc1)Nc1nnc(COc2ccccc2F)s1,23.7% (inactive)
9,Cc1nn(Cc2ccc(Cl)cc2)c(Cl)c1/C=N/NC(=O)CNc1ccccc1F,5.98% (inactive)
10,Cc1ccc2cc(/C=N/Nc3ccc(C(=O)O)cc3)c(Cl)nc2c1,32.8% (inactive)
11,Cc1ccc(NS(=O)(=O)c2ccc(N/N=C/c3ccccc3OCC(=O)O)c([N+](=O)[O-])c2)c(C)c1,56.7% (active)
12,CCc1nnc(NC(=O)c2sc3nc(C)cc(COC)c3c2N)s1,22.4% (inactive)
13,N#Cc1c(C(F)(F)F)cc(-c2ccc(Cl)cc2)nc1SCC(=O)O,6.22% (inactive)
14,O=C(Cn1nnc(-c2ccccc2)n1)NCc1ccccc1,-34.6% (inactive)
15,CC(=O)Nc1ccc(NC(=S)NC(=O)/C=C/c2ccccc2)cc1,3.86% (inactive)
16,Cn1cnc(S(=O)(=O)Nc2ccc3c(c2)OCCO3)c1,-2.52% (inactive)
17,Cc1ccc(/C=C/C(=O)Nc2cc(S(=O)(=O)N3CCCCCC3)ccc2OCC(F)(F)F)o1,22.8% (inactive)
18,CC1=C(C(=O)Nc2ccccc2)C(c2ccco2)C(C#N)=C(SCC(N)=O)N1 (stereo not drawn),5.4% (inactive)
19,Cc1[nH]n(-c2ccccc2)c(=O)c1N=Nc1ccccc1C(=O)N1CCCCC1,11.2% (inactive)
20,CCNC(=S)N1CCN(CCN=CC2=C(O)CC(C)(C)CC2=O)CC1,7.49% (inactive)
21,COc1cccc2c(O)cc(=O)n(C)c12,-20.5% (inactive)
22,Cc1c(NC(=O)/C=C/C(=O)O)cccc1[N+](=O)[O-],-3.3% (inactive)
23,Cc1cc(C(=O)NNS(=O)(=O)c2ccccc2C(F)(F)F)nn1C(C)(C)C,-0.45% (inactive)
